Among the data in PubChem BioAssay (NCI) are growth values, retold here.

This is part of a sample that, as a whole, favours compounds with a hit. Of some 83,000 tested, about 20% had one in any assay.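 The endpoint reported here, percent growth, reads 100 for growth as untreated, 0 for no net growth and -100 for all cells dead.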 A number with no mark means an inactive call. Active and inactive are the calls of the source. Rule for the calls: active = growth percent below 10; inactive = the rest.

Test systems include EKVX NSCLC; SN12C renal; UO-31 renal; TK-10 renal; ACHN renal; CAKI-1 renal; A498 renal; SR leukemia; MOLT-4 leukemia; CCRF-CEM leukemia.
Holding throughout (assay): NCI-60 one-dose screen, 48 h (100 = growth as untreated, 0 = no growth, -100 = all killed)
Details in all cases: 10 µM unless noted

Take `CC1=C(C(=O)Nc2ccccc2)C(c2ccc3c(c2)OCCO3)NC(=O)N1` (centres undefined): the growth in the assay with EKVX NSCLC is 112%; with SN12C renal it was 100%; in the assay on UO-31 renal, 87%; with TK-10 renal, 133%; in the assay on ACHN renal, 104%; in the assay on CAKI-1 renal it was 95.6%. Besides, the growth in the assay on A498 renal is 101%; in the assay on SR leukemia, 92.9%.

For the compound `COc1ccc(C(=O)COc2cccc(/C=C3\Oc4ccc5ccccc5c4C3=O)c2)cc1`, the growth was 89.6% in the assay on EKVX NSCLC; 75% in the assay on SN12C renal; -54.4% (active) with UO-31 renal; 90.1% in the assay on TK-10 renal; 97.5% in the assay on ACHN renal; 27.6% in the assay on CAKI-1 renal. Moreover, the growth with A498 renal was 139%; in the assay with MOLT-4 leukemia it was 18.9%; in the assay on SR leukemia, 15.9%.

Regarding `c1cncc(CNc2ccccc2-c2nnc(Nc3ccc4c(c3)OCO4)o2)c1`, the growth in the assay with EKVX NSCLC was 35.3%; with SN12C renal, 28.8%; with UO-31 renal it was 40.7%; with TK-10 renal, 50%; in the assay on ACHN renal, 32.2%; in the assay on CAKI-1 renal, 9.02% (active). Further, the growth in the assay with CCRF-CEM leukemia is 19%; in the assay on MOLT-4 leukemia, 18.6%.

Turning to `COc1ccc2c(c1)C(=O)/C(=C/c1cccc(OCC(=O)c3ccccc3)c1)CC2`, the growth with EKVX NSCLC is 75.8%; in the assay on SN12C renal, 114%; with UO-31 renal it was 9.87% (active); with TK-10 renal, 107%; in the assay on ACHN renal, 94.4%; in the assay on CAKI-1 renal, 80.4%. Besides, the growth was 89.2% in the assay with A498 renal, 52.7% in the assay on MOLT-4 leukemia and 11.1% in the assay with SR leukemia.

Regarding `C[N+]1(CCC[N+]2(C)C[C@@H]3[C@H](C2)[C@@H]2C=C[C@H]3C2)CCOCC1` (some centres undefined), the growth in the assay on EKVX NSCLC was 118%; in the assay with SN12C renal, 101%; in the assay on UO-31 renal it was 73.9%; with TK-10 renal, 113%; in the assay on ACHN renal, 90.9%; in the assay with CAKI-1 renal, 101%. Further, the growth in the assay with A498 renal is 103%; in the assay with CCRF-CEM leukemia it was 110%; in the assay with SR leukemia, 110%.

In the case of `CN(C)CCCN1c2nc3ccccc3cc2Sc2cc3ccccc3nc21`, the growth is -50.9% (active) with EKVX NSCLC; -22.4% (active) with SN12C renal; -22.7% (active) in the assay on UO-31 renal; -78.2% (active) with TK-10 renal; -100% (active) in the assay with ACHN renal; -17.2% (active) with CAKI-1 renal. In addition, the values for the growth with A498 renal, in the assay on MOLT-4 leukemia and with SR leukemia were -5.96% (active), -57.9% (active) and -38.2% (active), respectively.

Regarding `Nc1nc(N)c([N+](=O)[O-])c(=O)[nH]1`, the growth is 121% with EKVX NSCLC; 105% with SN12C renal; 80.8% in the assay with UO-31 renal; 94.6% in the assay with TK-10 renal; 98.7% in the assay on ACHN renal; 104% in the assay with CAKI-1 renal. The growth was 97.9% with A498 renal, 93.1% in the assay with CCRF-CEM leukemia and 106% in the assay on SR leukemia.

With `CCCCCCCCSc1ncnc2c1ncn2CO`, the growth with EKVX NSCLC is 55.5%; with SN12C renal it was 76.4%; in the assay on UO-31 renal, 86.6%; in the assay with TK-10 renal, 89.9%; in the assay on ACHN renal, 81%; in the assay with CAKI-1 renal it was 72.6%. The growth was 106% in the assay on A498 renal, 85.8% in the assay on MOLT-4 leukemia and 115% with SR leukemia.

With `CC(=O)Oc1c(C)c(OC(C)=O)c2c(c1C(C)=O)OC1CC(=O)C(C(C)=O)=C(O)C21C` (centres undefined), the growth in the assay with EKVX NSCLC was 96.9%; in the assay on SN12C renal, 95.5%; in the assay on UO-31 renal it was 89%; in the assay on TK-10 renal, 109%; in the assay with ACHN renal it was 97%; with CAKI-1 renal, 99.3%. Moreover, the growth in the assay with CCRF-CEM leukemia is 102%; in the assay on MOLT-4 leukemia it was 64%.

`CC(=O)n1c2ccccc2c2ccccc21`: the growth in the assay with EKVX NSCLC is 103%; in the assay on SN12C renal, 107%; in the assay on UO-31 renal, 83.6%; with TK-10 renal it was 115%; in the assay with ACHN renal, 117%; in the assay on CAKI-1 renal, 97.5%. Further, the growth with A498 renal is 95.1%; in the assay on MOLT-4 leukemia, 104%.

As for `NC(=Nc1ccccc1)SCCCCSC(N)=Nc1ccccc1`, the growth in the assay on EKVX NSCLC was 80.4%; in the assay on SN12C renal it was 87%; with UO-31 renal, 31%; in the assay on TK-10 renal, 97.3%; in the assay with ACHN renal, 75.4%; in the assay on CAKI-1 renal it was 74.2%. Moreover, the growth is 82.3% in the assay with A498 renal and 70.3% with MOLT-4 leukemia.

Take `Cc1cc2cn3c4cccnc4[nH]c(=O)c3c2cc1C`: the growth in the assay with EKVX NSCLC was 76.7%; in the assay with SN12C renal, 22.5%; in the assay with UO-31 renal, 58.9%; in the assay with TK-10 renal, 61.3%; in the assay with ACHN renal it was 82.1%; in the assay with CAKI-1 renal, 75.7%. In addition, the growth in the assay with CCRF-CEM leukemia was 4.5% (active); in the assay on MOLT-4 leukemia it was 18.4%.

Turning to `COc1cccc2c1C(=O)c1c(O)c3c(c(O)c1C2=O)C[C@@](O)(/C(C)=N/NC(=O)c1cccc([N+](=O)[O-])c1)C[C@@H]3OC1CC(N)C(O)C(C)O1` (some centres undefined), the growth in the assay on EKVX NSCLC is -6.35% (active); with SN12C renal, -9.27% (active); in the assay with UO-31 renal, -17% (active); in the assay on TK-10 renal, -33.8% (active); in the assay on ACHN renal, -62.6% (active); with CAKI-1 renal, -47.4% (active). The figures for the growth in the assay with A498 renal and in the assay on MOLT-4 leukemia were -58.6% (active) and -39% (active), respectively.

Take `O=C(Nc1ccccc1Cl)c1cnc2ccc(C3CCNCC3)cn12`: the growth in the assay with EKVX NSCLC was 38.5%; in the assay with SN12C renal it was 58.8%; in the assay on UO-31 renal, -9.91% (active); in the assay on TK-10 renal, -13.2% (active); with ACHN renal, 12.7%; in the assay on CAKI-1 renal it was -40.1% (active). Further, the growth in the assay with A498 renal is 36.6%; with CCRF-CEM leukemia, 112%; in the assay on SR leukemia, 93%.
